MCF10A rerep = A quantitative high throughput screen for small molecules that induce DNA re-replication in MCF 10a normal breast cells; MCF 10A DNA re-replication, Hoechst nuclear intensity, 48 h; Potency, µM (top dose mostly 46.1 µM), for the others: top-dose activity, positive = re-replication, most hits filed as activators; hit rate 2.9% among 350,000; AID 624296, 2012; also: % of control where 0% means no effect; nearly all actives have a fitted effect of over 50% in size
SW480 rereplic = A quantitative high throughput screen for small molecules that induce DNA re-replication in SW480 colon adenocarcinoma cells | SW480 DNA re-replication, Hoechst DNA content imaging, 48 h | Potency, µM (top dose mostly 46.1 µM), for the others: top-dose re-replication activation, hits mostly activators | hit rate 1.8% among 340,000 | AID 624297, 2012; also: % of control where 0% means no effect; nearly all actives have a fitted effect of over 55% in size
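Compounds, transferred as 23 nL by pin tool, were incubated with cells for 48 hr; DNA content per nucleus was then quantified by Hoechst staining and fluorescence plate imaging.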
PINK1 expr mod = A Quantitative High throughput Screen to Identify Chemical Modulators of PINK1 Expression; hit rate 0.2% among 410,000; Potency, µM (doses to about 76.6 µM), without a hit: at the highest dose activation (PINK1 increase), actives largely listed as activators; PINK1 immunofluorescence, high-content cytometry, 24 h; active = well fitted activation curve with a large enough effect; inconclusive = small, poorly fitted or top-dose-only effect; cell line not stated here; also: % of control where 0% means no effect; nearly all actives have a fitted effect of over 65% in size
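Measures PINK1 amount and localization on or inside mitochondria by immunofluorescence. Stable cells get compounds at 5 concentrations for 24 hours before fixation and staining; CCCP controls included.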
KB-3-1 tox = qHTS assay for MDR1-selective chemotherapeutics: Primary screen using the parental adenocarcinoma cell KB-3-1; KB-3-1 viability, CellTiter-Glo ATP luminescence, 72 h; Potency, µM (series often up to 46.1 µM), actives largely listed as cytotoxic; hit rate 1.4% among 400,000; also: % is scaled to controls: 0 for no effect and ±100 for the full control effect; nearly all actives have a fitted effect of over 60% in size
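KB-3-1 parental drug-naive adenocarcinoma cells in DMEM/10% FBS, incubated 72 h at 37 C with pin-transferred compounds across a concentration series. Viability by CellTiter-Glo luminescence; concentration-response curves fitted after normalization.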
KB-V1 cytotox = qHTS assay for MDR1-selective chemotherapeutics: Primary screen using the drug-selected MDR subline cells KB-V1 | KB-V1 MDR cells viability, CellTiter-Glo, 72 h | Potency, µM (doses to about 46.1 µM), hits mostly cytotoxic | hit rate 3.4% among 400,000 | AID 1347076, 2019; also: % is scaled to controls: 0 for no effect and ±100 for the full control effect; nearly all actives have a fitted effect of over 60% in size
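Potencies derive from concentration-effect curves fitted to normalized luminescence (CellTiter-Glo) of KB-V1 cells treated for 72 h at 37 degrees C in phenol-red-free DMEM containing 10% FBS.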
Starred values were filed as active, the others as inactive; [ ] = dose if it differs, or a comment. An excerpt weighted towards active compounds, which were near 6.7% of everything screened. Unless noted, calls follow the shape of the dose curve; as a rule, active = well fitted curve in the direction sought with a large enough effect; inconclusive = small, poorly fitted or top-dose-only effect, or another doubt; inactive = no such curve, though single readings can be large; an effect the other way counts as inactive or inconclusive. Potency is read from the fitted curve at half-maximal effect.

Screening CCCSCCCNC(=O)c1ccc2c(c1)nc1n2CCCCC1 returned PINK1 expr mod 0%, KB-3-1 tox inactive and KB-V1 cytotox inactive.
`COCCn1c(SCC(=O)Nc2ccc(F)cc2)nc2c(c1=O)SCC2` gave PINK1 expr mod 0%, KB-3-1 tox inactive and KB-V1 cytotox inactive.
Screening CCOC(=O)C1=C(Nc2ccccc2)CC(C)(O)C(C(=O)OCC)C1c1ccc(Br)cc1 (centres undefined) returned MCF10A rerep 5%, SW480 rereplic inconclusive, PINK1 expr mod 22%, KB-3-1 tox inconclusive and KB-V1 cytotox 23µM*.
For COc1ccc(-c2cc(C(F)(F)F)nc(N3CCCCC3)n2)cc1OC the results were MCF10A rerep inconclusive, SW480 rereplic 9%, PINK1 expr mod 13%, KB-3-1 tox inactive and KB-V1 cytotox inconclusive.
Cc1cc2cc(C(c3nnnn3CC3CCCO3)N3CCCc4ccccc43)c(=O)[nH]c2cc1C (centres undefined) was read as MCF10A rerep inconclusive, SW480 rereplic inconclusive, PINK1 expr mod 1%[38.3 µM], KB-3-1 tox inconclusive and KB-V1 cytotox 21µM*.
Cc1ccc(/C=N/NC(=O)C2COc3ccccc3O2)s1 (centres undefined) was read as MCF10A rerep 1.8µM*, SW480 rereplic 2.8µM*, PINK1 expr mod 4%, KB-3-1 tox 2.1µM* and KB-V1 cytotox inconclusive.
O=C(CSc1n[nH]c(-c2ccccc2Cl)n1)N1CCN(c2ccccc2F)CC1 was read as PINK1 expr mod 0%, KB-3-1 tox inactive and KB-V1 cytotox inactive.
Screening O=C(Nc1ccc(N2CCCCCC2)cc1)c1ccccc1Cl returned MCF10A rerep 6.5µM*, SW480 rereplic 13µM*, PINK1 expr mod 0%, KB-3-1 tox inconclusive and KB-V1 cytotox inconclusive.
COc1ccc2nc(SCC(=O)NC3CCCc4ccccc43)[nH]c2c1 (centres undefined) was read as MCF10A rerep -1%, SW480 rereplic -2%, PINK1 expr mod 0%, KB-3-1 tox inconclusive and KB-V1 cytotox 18µM*.
Screening O=C(c1ccc(S(=O)(=O)c2ccc(F)cc2)c([N+](=O)[O-])c1)N1CCCCCC1 returned MCF10A rerep inconclusive, SW480 rereplic inconclusive, PINK1 expr mod -1%, KB-3-1 tox inactive and KB-V1 cytotox 8.2µM*.
For O=C(NC(=S)Nc1ccc(F)cc1)c1ccc2c(c1)OCCO2 the results were MCF10A rerep 0%, SW480 rereplic 2%, PINK1 expr mod 13%, KB-3-1 tox 13µM* and KB-V1 cytotox inactive.
Screening CCCCNCCOCCOc1ccccc1-c1ccccc1 returned MCF10A rerep 23%, SW480 rereplic inconclusive, PINK1 expr mod 8%, KB-3-1 tox inactive and KB-V1 cytotox 18µM*.
Screening Cc1ccc(C)c(N2CCN(c3nc4ccccc4n4nnnc34)CC2)c1 returned PINK1 expr mod 1%.
For CCCNC(=O)C1(C)CCCN(C(=O)c2cccc(Cl)c2)C1 (centres undefined) the results were PINK1 expr mod 0%, KB-3-1 tox inactive and KB-V1 cytotox inactive.
N#Cc1cc2ccccc2nc1SCC(=O)Nc1ccccc1N1CCOCC1 was read as MCF10A rerep -2%, SW480 rereplic -8%, PINK1 expr mod 7%, KB-3-1 tox inactive and KB-V1 cytotox 4.6µM*.
O=C(NNC(=S)NC(=O)c1ccccc1[N+](=O)[O-])c1ccccc1O was read as MCF10A rerep -1%, SW480 rereplic -16%, PINK1 expr mod 28µM*, KB-3-1 tox inconclusive and KB-V1 cytotox inactive.
COCCCn1c(=O)/c(=C\c2ccc(OC(F)F)c(OC)c2)s/c1=C(/C#N)C(N)=O was read as MCF10A rerep inconclusive, SW480 rereplic -21%, PINK1 expr mod 11%, KB-3-1 tox inactive and KB-V1 cytotox inconclusive.
CS(=O)(=O)N1N=C(c2ccc(Br)cc2)CC1c1ccc2c(c1)OCO2 (centres undefined) was read as MCF10A rerep 22%, SW480 rereplic 1%, PINK1 expr mod -2%[38.3 µM], KB-3-1 tox inactive and KB-V1 cytotox 16µM*.

Source: PubChem BioAssay (National Center for Advancing Translational Sciences (NCATS))
